Mac1 fbg inh: inhibitors of CD11b/CD18 adhesion to fibrinogen, primary screen, K562 cells, luminescence; Integrin beta-2 (Homo sapiens) + Integrin alpha-M (Homo sapiens), P05107+P11215; ATPlite luminescence; Mn2+ added to activate the integrin; inhibition, % at 10 µM; actives 0.54% (n = 93,000); AID 1497, 2009;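 active = primary inhibition of 50% or more at 10 µM, then 40% or more on retest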
sdo1 growth: growth rescue of sdo1-depleted yeast, primary screen, S. cerevisiae, bone marrow failure model. S. cerevisiae sdo1-depleted JHY4D growth rescue, OD600 30 h; active compounds read high; pdr5 snq2 efflux-pump mutant strain. z-score at 10 µM. actives 0.21% (n = 140,000). AID 817, 2007;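 active = z-score above 3 at both the 24 hr and the 30 hr optical density reads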;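 note: z-score against mean and SD of all compound wells on the same plate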
CD11b adhes enh: enhancers of CD11b/CD18 adhesion to fibrinogen, primary screen, K562 cells, luminescence. Integrin beta-2 (Homo sapiens) + Integrin alpha-M (Homo sapiens), P05107+P11215. ATPlite luminescence. activation, % at 10 µM. actives 0.07% (n = 93,000). AID 1499, 2009;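 active = 10 µM primary screen giving 50% or more activity, confirmed by 40% or more on retest at that dose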
Phagocytosis inh: inhibitors of macrophage phagocytosis, primary screen, imaging, J774A.1 cells, IgG beads; actives 0.07% (n = 110,000); inhibition, % at 5 µM; J774A.1 macrophage IgG-bead phagocytosis;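 active = inhibition above the mean of the plate negative controls plus 5 SD, cut at about 13% in these data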;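 note: phagocytic index as fraction of beads internalized from green versus red external bead signal; plate controls were DMSO negative control for no effect and cytochalasin-D positive control for full effect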
* hit, by the source's call; [ ] = remark or other dose. An excerpt weighted towards active compounds, which were near 0.71% of everything screened.

How did CC(C)c1ccc(-c2cc(C(=O)N3N=C(C(F)F)CC3(O)C(F)F)c3ccccc3n2)cc1 (centres undefined) do in these assays?
Mac1 fbg inh: 78*; sdo1 growth: -2.4; CD11b adhes enh: -4; Phagocytosis inh: 0

What do the screens show for `Cc1cccc(-n2cnc(C(=O)N/N=C/c3ccccc3)c2)n1`?
Mac1 fbg inh: -35; sdo1 growth: 0.09; CD11b adhes enh: 2; Phagocytosis inh: 0

What do the screens show for `Clc1ccc(-c2noc(CSc3nnc(Cc4cccs4)n3-c3ccccc3)n2)cc1`?
Mac1 fbg inh: 69*; sdo1 growth: -1.6; CD11b adhes enh: -9

Results for O=C1c2cccc3c(O)ccc(c23)C(=O)N1Cc1ccccc1 ?
Mac1 fbg inh: 66*; sdo1 growth: -0.63; CD11b adhes enh: -3; Phagocytosis inh: -2

How did O=C1C2C(C(=O)N1/N=C/c1cc(Br)cc([N+](=O)[O-])c1O)C1C=CC2C12CC2 (centres undefined) do in these assays?
Mac1 fbg inh: 66*; sdo1 growth: -0.19; CD11b adhes enh: -5; Phagocytosis inh: 0

What do the screens show for `O=C(CSC1=NCCS1)Nc1ccnc2ccccc12`?
Mac1 fbg inh: 100*; sdo1 growth: -0.05; CD11b adhes enh: -10; Phagocytosis inh: -1

Results for O=S1(=O)CC(O)C(Nc2ccccc2Cl)C1 (centres undefined) ?
Mac1 fbg inh: -9; sdo1 growth: 0.12; CD11b adhes enh: -2; Phagocytosis inh: 0

Results for O=C1C2C(C(=O)N1/N=C/c1cc([N+](=O)[O-])ccc1O)C1C=CC2C12CC2 (centres undefined) ?
sdo1 growth: 0.26

Results for O=C(Nc1ccc(C(F)(F)F)cc1)c1cc(-c2cccnc2)nc2ccc(Br)cc12 ?
sdo1 growth: -2.5

Results for Cc1cc(OCC(=O)Nc2ccncc2)ccc1Br ?
Mac1 fbg inh: 77*; sdo1 growth: -1.5; CD11b adhes enh: -10; Phagocytosis inh: 0

What do the screens show for `COC(=O)c1c(-c2ccccc2)csc1NC(=O)c1c(-c2ccccc2)noc1C`?
Mac1 fbg inh: -5; sdo1 growth: 0.01; CD11b adhes enh: 0; Phagocytosis inh: -6

How did CCOC(=O)c1c(-c2ccc(F)cc2)csc1NC(=O)c1c(-c2ccccc2)noc1C do in these assays?
Mac1 fbg inh: 1; sdo1 growth: 0.99; CD11b adhes enh: 29; Phagocytosis inh: 129*[artifact]

What do the screens show for `N#CC(c1ccc(Cl)cc1)c1ccc2c(C(F)(F)F)cc(C(F)(F)F)nc2n1` (centres undefined)?
Mac1 fbg inh: 88*; sdo1 growth: -1.5; CD11b adhes enh: -8; Phagocytosis inh: -1

What do the screens show for `COC(=O)c1ccc(Sc2ccccc2NS(=O)(=O)c2ccc(C)cc2)nc1`?
sdo1 growth: -1.1

Results for CC(C)OCCCNc1ncnc2c1[nH]c1ccccc12 ?
Mac1 fbg inh: 84*; sdo1 growth: -0.33; CD11b adhes enh: -9; Phagocytosis inh: -6

What do the screens show for `O=S(=O)(Nc1nnc(-c2ccccc2)s1)c1ccc(Cl)cc1`?
Mac1 fbg inh: 86*; sdo1 growth: -0.2; CD11b adhes enh: -10; Phagocytosis inh: -2

Results for Cc1cc(C)c(NS(=O)(=O)c2ccc(NC(=O)/C=C/C(=O)O)cc2)c(C)c1 ?
sdo1 growth: 0.41; Phagocytosis inh: -4

How did CCCCCCCn1ccc(=N)cc1 do in these assays?
Mac1 fbg inh: 83*; sdo1 growth: -0.1; CD11b adhes enh: -6; Phagocytosis inh: -1

How did O=C(COc1ccc(Cl)cc1Cl)NNC(=S)Nc1ccc(F)cc1 do in these assays?
Mac1 fbg inh: 10; sdo1 growth: -2.3; CD11b adhes enh: -3; Phagocytosis inh: 1

What do the screens show for `N#C/C(=C\c1ccc([N+](=O)[O-])o1)c1nc2ccccc2[nH]1`?
Mac1 fbg inh: -21; sdo1 growth: -2.1; CD11b adhes enh: 98; Phagocytosis inh: -3

How did CC1=NOC(=O)/C1=C/c1ccc(-c2ccc(Cl)cc2)o1 do in these assays?
Mac1 fbg inh: 94*; sdo1 growth: -1.6; CD11b adhes enh: -6; Phagocytosis inh: -1

How did O=C(NC1CCCC1)c1sc(=S)n2c1[nH]c(=O)c1ccccc12 do in these assays?
Mac1 fbg inh: 95*; sdo1 growth: -2; CD11b adhes enh: -8; Phagocytosis inh: 1

What do the screens show for `CCCCn1c(=O)nc2n(-c3ccc(Cl)cc3)c3ccccc3cc-2c1=O`?
sdo1 growth: -0.35

What do the screens show for `COc1ccc(S(=O)(=O)N(C)CC(=O)Nc2cccc(C(C)=O)c2)cc1Cl`?
Mac1 fbg inh: -28; sdo1 growth: 0.33; CD11b adhes enh: -5; Phagocytosis inh: -1

How did CCc1ccc(OCC(=O)NC(NC(=S)Nc2ccccc2C)C(Cl)(Cl)Cl)cc1 (centres undefined) do in these assays?
Mac1 fbg inh: 6; sdo1 growth: 0.63; CD11b adhes enh: -1; Phagocytosis inh: 3

Assay outcomes deposited in PubChem by several laboratories.
